From PubChem BioAssay (NCI)
The panel holds about 79,000 compounds, 15% with a hit somewhere; the sample as a whole holds those more often. Values without a mark were called inactive. The source made the active and inactive calls. No stated cut-off is given here; in the data, active means growth inhibition above about 70%; inactive means the rest.

Tests used:
[1] = NCI Yeast Anticancer Drug Screen. Data for the rad50 strain (AID 155);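 further: 0% = growth of vehicle-only cultures of the same strain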; conditions: S. cerevisiae rad50 strain growth inhibition, stronger effect = higher value
Method in brief: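 Readout: growth inhibition relative to vehicle-treated cultures. Compound exposure was carried out in a genetically defined yeast strain deficient in DNA damage repair.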

[2] = NCI Yeast Anticancer Drug Screen. Data for the mec2-1 strain (AID 157); conditions: S. cerevisiae mec2-1 strain, stronger effect = higher value
Method in brief: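 mec2-1 yeast strain, carrying an alteration in DNA damage repair or cell cycle control, was exposed to compounds; growth inhibition was measured relative to vehicle-treated controls.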

[3] = NCI Yeast Anticancer Drug Screen. Data for the sgs1 mgt1 strain (AID 161);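 further: 0% = growth of cultures given vehicle only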; conditions: S. cerevisiae sgs1 mgt1 strain, stronger effect = higher value
Method in brief: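 Yeast cells carrying a defined DNA-repair defect were exposed to test compounds. Growth inhibition was measured relative to vehicle-treated controls.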

[4] = NCI Yeast Anticancer Drug Screen. Data for the cln2 rad14 strain (AID 165);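 further: 0% = growth equal to vehicle treated cultures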; conditions: S. cerevisiae cln2 rad14 strain, stronger effect = higher value
Method in brief: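 Yeast carrying cln2 and rad14 alterations (cell cycle control and DNA damage repair) were exposed to compounds. Growth inhibition was measured against vehicle-treated controls.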

[5] = NCI Yeast Anticancer Drug Screen. Data for the bub3 strain (AID 167); conditions: S. cerevisiae bub3 mutant strain, stronger effect = higher value
Method in brief: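 Readout: yeast growth inhibition, expressed relative to vehicle-only wells. The test organism is a mutant strain from a panel with lesions in DNA repair or checkpoint genes.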

[6] = NCI Yeast Anticancer Drug Screen. Data for the mlh1 rad18 strain (AID 175); conditions: S. cerevisiae mlh1 rad18 strain growth inhibition, stronger effect = higher value
Method in brief: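 Growth inhibition of the yeast strain was measured after compound exposure and expressed relative to vehicle-treated controls. The strain carries defined defects in DNA damage repair.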

[7] = at 5.0 µM (retest, dose inferred, filed as 0.5)
[8] = at 50.0 µM (retest, dose inferred, filed as 5.0)

Structure (SMILES)	growth inhibition [1, 7] [%]	growth inhibition [1, 8]	growth inhibition ([1]; at 50.0 µM)	growth inhibition [2, 7] [%]	growth inhibition [2, 8]	growth inhibition ([2]; at 50.0 µM)	growth inhibition [3, 7] [%]	growth inhibition [3, 8]	growth inhibition ([3]; at 50.0 µM)	growth inhibition [4, 7] [%]	growth inhibition [4, 8]	growth inhibition ([4]; at 50.0 µM)	growth inhibition [5, 7] [%]	growth inhibition [5, 8]	growth inhibition ([5]; at 50.0 µM)	growth inhibition [6, 7] [%]	growth inhibition [6, 8]	growth inhibition ([6]; at 50.0 µM)
C/C=C(\C)C(=O)OC1C(C)C2(O)C(C=C(CO)CC3(O)C(=O)C(C)=CC32)C2C(C)(C)C12OC(=O)CCCCCCCCC (stereo unspecified)	0	85% (active)	79% (active)	-3	90% (active)	84.1% (active)	-15	89% (active)	83.4% (active)	24	86% (active)	75.7% (active)	33	89% (active)	80.9% (active)	22	86% (active)	81.6% (active)
CN1c2ccccc2C(C)(C)C12C=Cc1cc(O)ccc1O2 (stereo unspecified)	20	31%	70.8% (active)	9	10%	47.6%	8	38%	61.9%	14	23%	35.6%	-4	51%	52.4%	-15	33%	54.1%
O=C1Nc2ccccc2/C1=N\N=c1/scc(-c2ccccc2)n1-c1ccccc1	13	72% (active)	59.5%	5	74% (active)	74.5% (active)	8	61%	62.1%	10	90% (active)	62.6%	9	87% (active)	51.7%	9	78% (active)	88.5% (active)
NC(=S)N/N=C1/C(=O)c2cccc3cccc1c23	10	96% (active)	91.8% (active)	-2	78% (active)	0.1%	1	80% (active)	66.7%	-9	65%	-26.7%	9	65%	7.65%	6	90% (active)	70.5% (active)
CN(C)c1nc(=Nc2ccc(N=c3nc(N(C)C)ss3)cc2)ss1	0	97% (active)	91.8% (active)	4	96% (active)	92.8% (active)	28	98% (active)	88.2% (active)	-4	93% (active)	69%	4	98% (active)	93.4% (active)	11	98% (active)	96.9% (active)
Cc1cccc(Nc2c3c(nc4ccccc24)CCCCC3)c1	0	89% (active)	90% (active)	-2	79% (active)	28.1%	-2	85% (active)	86.8% (active)	-3	53%	66.9%	-1	92% (active)	27.1%	-5	83% (active)	93.2% (active)
Cc1cc(NS(=O)(=O)c2ccc(Nc3c4ccccc4nc4c(C(=O)NC(CO)(CO)CO)cccc34)cc2)no1	-1	17%	75.2% (active)	-5	-10%	23.9%	-1	-3%	-1.6%	-21	17%	71.5% (active)	0	-6%	6.25%	-2	19%	74% (active)
O=C1CSC(c2cccc([N+](=O)[O-])c2)N1c1ccc(-c2ccc(-n3c(-c4ccccc4)nc4ccccc4c3=O)cc2)cc1 (stereo unspecified)	-12	72% (active)	25.1%	-2	36%	59.5%	2	78% (active)	-29.4%	26	48%	34%	-12	91% (active)	87.8% (active)	9	90% (active)	83.2% (active)
OC(CNc1ccnc2cc(Cl)ccc12)CNc1ccnc2cc(Cl)ccc12	-2	34%	40%	0	31%	23.1%	0	46%	15.6%	-4	46%	-21.2%	-2	41%	2.8%	2	60%	85.7% (active)
CN(C)c1ccc(C2ON=C(c3ccccc3)N2C23CC4CC(CC(C4)C2)C3)cc1 (stereo unspecified)	0	36%	-11.6%	-11	3%	-3.05%	-5	33%	-7.15%	8	2%	55.3%	14	13%	-11.1%	4	5%	-24%
NNC(=O)NN=C(c1ccccc1)c1ccccc1	0	16%	1.5%	-2	1%	-13.2%	-3	0%	11.4%	0	-12%	-26.5%	-4	-1%	3.95%	-11	1%	33.1%
O=C(CCN(Cc1ccccc1)Cc1ccccc1)c1ccc2ccccc2c1	30	55%	76.2% (active)	28	58%	55.6%	59	89% (active)	90.6% (active)	33	61%	83.8% (active)	45	69%	60.1%	35	68%	81.4% (active)
